Results on 14 compounds are retold here after PubChem BioAssay (NCI).

The panel holds about 83,000 compounds, 20% with a hit somewhere; the sample as a whole holds those more often.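 Method: cells in 96-well plates; compound added at one concentration; 48 h incubation; percent growth measured; values under 10 scored active.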 Unmarked numbers belong to inactive results. The source made the active and inactive calls.

Test systems include SR leukemia; RPMI-8226 leukemia; OVCAR-8 ovarian; OVCAR-5 ovarian; SK-OV-3 ovarian; IGROV1 ovarian; OVCAR-3 ovarian; HS 578T breast; NCI/ADR-RES ovarian; OVCAR-4 ovarian.
What all share (test): NCI-60 one-dose screen, 48 h (100 = growth as untreated, 0 = no growth, -100 = all killed)
Details in all cases: 10 µM unless noted

On to `O=C(Nc1ccc2ncnc(Nc3ccc(Oc4cccc(F)c4)c(Cl)c3)c2c1)c1ccc(CNCCO)cc1`, for which the growth in the assay with SR leukemia was 5.98% (active); in the assay on RPMI-8226 leukemia it was 6.61% (active); with OVCAR-8 ovarian, 31.5%; with OVCAR-5 ovarian, 78.1%; in the assay with SK-OV-3 ovarian, 29.5%; in the assay with IGROV1 ovarian, 9.12% (active). In addition, the growth with OVCAR-3 ovarian was 45.7%; in the assay with HS 578T breast it was 51.3%; with NCI/ADR-RES ovarian, 76.9%.
As for `CN(Cc1ccccc1)c1nc(Cl)c(C2CC(c3ccc(Cl)cc3)=Cc3[nH][nH]c(=O)c32)s1` (centres undefined), the growth is 94.2% in the assay on SR leukemia; 92.5% with RPMI-8226 leukemia; 94.5% in the assay on OVCAR-8 ovarian; 97.5% in the assay with OVCAR-5 ovarian; 101% in the assay with SK-OV-3 ovarian; 88.1% with IGROV1 ovarian. Moreover, the growth with OVCAR-3 ovarian is 95%; in the assay with HS 578T breast, 96.4%; in the assay on NCI/ADR-RES ovarian, 89.6%.
`CCSc1ccc2c(c1)N(CCCN1CCN(C)CC1)c1ccccc1S2`: the growth in the assay with SR leukemia was -15% (active); in the assay on RPMI-8226 leukemia, 32.1%; with OVCAR-8 ovarian it was 76.3%; with OVCAR-5 ovarian it was 70%; in the assay with OVCAR-4 ovarian, 61.2%; in the assay on SK-OV-3 ovarian, 78.7%. Moreover, the growth with OVCAR-3 ovarian was 58.2%; in the assay with HS 578T breast it was 61.4%; in the assay with NCI/ADR-RES ovarian it was 60.8%.
For the compound `C=C1C(=O)O[C@H]2[C@H]1CC/C(COC(=O)CCCCCC(=O)OC/C1=C/CC[C@@]3(C)O[C@H]3[C@H]3OC(=O)C(=C)[C@@H]3CC1)=C\CC[C@@]1(C)O[C@@H]21`, the growth is 3.39% (active) with SR leukemia; 1.08% (active) in the assay on RPMI-8226 leukemia; 12.2% in the assay with OVCAR-8 ovarian; 51.2% in the assay with OVCAR-5 ovarian; 94.6% in the assay with SK-OV-3 ovarian; 7.45% (active) in the assay on IGROV1 ovarian. Also, the values for the growth in the assay with OVCAR-3 ovarian, in the assay with HS 578T breast and in the assay with NCI/ADR-RES ovarian were 1.8% (active), 18.7% and 46.9%, respectively.
On to `CC(=O)c1c[nH]c2ccc(-c3ccnc(Nc4ccc(NC(=O)C5CCCC5)c(CN5CCOCC5)c4)n3)cc12`, for which the growth is 3.58% (active) in the assay with SR leukemia; -42.2% (active) with RPMI-8226 leukemia; 7.02% (active) in the assay with OVCAR-8 ovarian; -11.6% (active) in the assay with OVCAR-5 ovarian; 10.6% with SK-OV-3 ovarian; -14.8% (active) with IGROV1 ovarian. Further, the growth in the assay with OVCAR-3 ovarian was -7.43% (active); in the assay with HS 578T breast, -27.7% (active); in the assay on NCI/ADR-RES ovarian, -4.77% (active).
In the case of `CCCCCCN(C)Cc1ccc(OCCOc2ccc(CN(C)CCCCCC)cc2)cc1`, the growth in the assay on SR leukemia was -43.7% (active); in the assay with RPMI-8226 leukemia, -14.4% (active); in the assay with OVCAR-8 ovarian, 47.7%; with OVCAR-5 ovarian, 42.9%; with OVCAR-4 ovarian, 31.4%; with SK-OV-3 ovarian it was 48.6%. Moreover, the growth was -22% (active) in the assay with HS 578T breast and 1.98% (active) with NCI/ADR-RES ovarian.
For the compound `COc1ccccc1Nc1cc(O)c2c(=O)cc(-c3ccccc3)oc2c1`, the growth in the assay on SR leukemia is 5.75% (active); in the assay on RPMI-8226 leukemia it was 16.4%; with OVCAR-8 ovarian, 32.4%; in the assay with OVCAR-5 ovarian, 78.1%; in the assay on OVCAR-4 ovarian, 65.6%; in the assay with SK-OV-3 ovarian it was 50.7%. The growth in the assay with OVCAR-3 ovarian is 5.9% (active); with HS 578T breast, 45.6%; in the assay with NCI/ADR-RES ovarian, 11.5%.
With `COc1ccc(CNCCN2C(=O)c3ccc4c5c(ccc(c35)C2=O)C(=O)N(CCNCc2ccc(OC)cc2)C4=O)cc1`, the growth in the assay on SR leukemia is -29.4% (active); in the assay with RPMI-8226 leukemia it was -35.2% (active); in the assay on OVCAR-8 ovarian, -67.3% (active); with OVCAR-5 ovarian it was -72.7% (active); in the assay on OVCAR-4 ovarian, -99.5% (active); with SK-OV-3 ovarian, -68.1% (active). Further, the growth with OVCAR-3 ovarian is -95.5% (active); with HS 578T breast, -41.1% (active); with NCI/ADR-RES ovarian, -25.9% (active).
Take `O=S(=O)(NCCNc1nccc(-c2c(-c3ccc(F)c(O)c3)nc3sccn23)n1)c1ccccc1`: the growth in the assay with SR leukemia was 35.8%; with RPMI-8226 leukemia, 41%; in the assay on OVCAR-8 ovarian, 67.6%; with OVCAR-5 ovarian, 115%; in the assay with SK-OV-3 ovarian, 85.9%; in the assay on IGROV1 ovarian, 68.9%. In addition, the figures for the growth with OVCAR-3 ovarian, in the assay with HS 578T breast and in the assay with NCI/ADR-RES ovarian were 81.6%, 82.1% and 106%, respectively.
As for `CC(=O)O[C@]1(C(C)=O)CC[C@H]2[C@@H]3C=C(Cl)C4=CC(=O)CC[C@]4(C)[C@H]3CC[C@@]21C`, the growth was 92.1% with SR leukemia; 92.7% with RPMI-8226 leukemia; 101% in the assay on OVCAR-8 ovarian; 101% in the assay on OVCAR-5 ovarian; 100% in the assay with OVCAR-4 ovarian; 107% in the assay with SK-OV-3 ovarian. Moreover, the growth in the assay on OVCAR-3 ovarian is 121%; with NCI/ADR-RES ovarian, 99.6%.
`O=S(=O)(O)c1cc(O)c2c(N=Nc3ccc(Nc4ccccc4)c4c(S(=O)(=O)O)cccc34)cc(S(=O)(=O)O)cc2c1`: the growth with SR leukemia is 111%; with RPMI-8226 leukemia it was 109%; in the assay on OVCAR-8 ovarian, 97%; in the assay on OVCAR-5 ovarian, 105%; in the assay with OVCAR-4 ovarian, 113%; in the assay on SK-OV-3 ovarian, 104%. The growth was 107% in the assay on OVCAR-3 ovarian, 101% with HS 578T breast and 102% in the assay with NCI/ADR-RES ovarian.
For `CCCCCCOc1ccc(C(=N)N(CCCC)CCCC)c2ccccc12`, the growth was -46.9% (active) with SR leukemia; -41.2% (active) in the assay on RPMI-8226 leukemia; -74.6% (active) in the assay on OVCAR-8 ovarian; -93.8% (active) in the assay with OVCAR-5 ovarian; -96.4% (active) in the assay on OVCAR-4 ovarian; -96.4% (active) in the assay with SK-OV-3 ovarian. In addition, the growth in the assay on OVCAR-3 ovarian was -94.2% (active); in the assay on HS 578T breast, -13.9% (active); in the assay with NCI/ADR-RES ovarian it was -95.3% (active).
In the case of `C[C@H]1[C@H](C)CC[C@]2(CO)CC[C@]3(C)C(=CC[C@@H]4[C@@]5(C)Cc6c([nH]c7ccccc67)C(C)(C)[C@@H]5CC[C@]43C)[C@H]12`, the growth is 75.8% with SR leukemia; 83.7% with RPMI-8226 leukemia; 77% in the assay on OVCAR-8 ovarian; 116% in the assay on OVCAR-5 ovarian; 89.8% in the assay with OVCAR-4 ovarian; 96.9% in the assay on SK-OV-3 ovarian. The growth with OVCAR-3 ovarian is 87.4%; with HS 578T breast, 74.6%; in the assay with NCI/ADR-RES ovarian it was 90.6%.
With `COc1ccccc1/C=N/NC1=NC2C(N1)N(C)C(=O)N2C` (centres undefined), the growth was 110% with SR leukemia; 119% in the assay on RPMI-8226 leukemia; 103% in the assay with OVCAR-8 ovarian; 102% with OVCAR-5 ovarian; 106% in the assay on OVCAR-4 ovarian; 95.4% in the assay with SK-OV-3 ovarian. The results for the growth in the assay with OVCAR-3 ovarian, in the assay with HS 578T breast and in the assay on NCI/ADR-RES ovarian were 107%, 95.1% and 105%, respectively.
